Data on 40 compounds can be found in PubChem BioAssay (NCI).

The panel holds about 79,000 compounds, 15% with a hit somewhere; the sample as a whole holds those more often. A number with no mark means an inactive call. Active and inactive are the calls of the source. Cut-off read from the data, not from the text of the source: active = growth inhibition above about 70%; inactive = the rest. Where a SMILES comes first, the peptide text is derived from it. [ ]: non-standard residue; d: D form. ξ: configuration not given here. ξA = CC(N)C(=O)O

A short description of the first assay: NCI Yeast Anticancer Drug Screen. Data for the sgs1 mgt1 strain (AID 161).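 Note: 0% = growth of cultures given vehicle only.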 Conditions: S. cerevisiae sgs1 mgt1 strain, at 50.0 µM, stronger effect = higher value. The method, boiled down:
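Mutant yeast exposed to compound; growth scored against vehicle-only wells.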
For `NC(=O)N=P(c1ccccc1)(c1ccccc1)c1ccccc1`, the growth inhibition was -6%.
For `CC(=O)c1ccc(CCCCc2ccc([N+](=O)[O-])cc2)cc1`, the growth inhibition is 16.5%.
For the compound `O=S1(=O)C2CCC(C2)C1Cl` (stereo not given), the growth inhibition is 7.45%.
Turning to `O=C(CNCc1ccccc1)NC(Cc1ccccc1)c1ccccc1` (stereo not given), the growth inhibition was 0.35%.
As to `COc1cc(C2C3=C(CCC3=O)Oc3cc4c(cc32)OCO4)cc(OC)c1OC` (stereo not given), the growth inhibition was -12.2%.
On to `Cc1cc(C)n(-c2nc(-n3nc(C)cc3C)nc(-n3nc(C)cc3C)n2)n1`, for which the growth inhibition is -1.7%.
Take `CC(=O)Oc1cc(C)ccc1C`: the growth inhibition was -18.2%.
Same read-out and setting: for `C=CCNC(=S)Nc1ccccc1` the value was 4.25%; for `O=C1OCc2nc3c(c(-c4ccccc4C(F)(F)F)c21)C(=O)OC3`, -59.3%; for `COc1ccc(C(CC(=O)c2ccccc2)SCCN2CCOCC2)cc1` (stereo not given), 5.2%.
`C=CCN(N=O)C(=O)NCCCCC(NC(C)=O)C(=O)NCc1ccccc1` (stereo not given): the growth inhibition was -21.9%.
Take `Cc1ccc(S(=O)(=O)SCC(=O)c2ccc(Br)cc2)cc1`: the growth inhibition was 29.1%.
In the case of `CCOC(=O)CC(=O)Cc1oc2c(C(C)=O)c(O)c(C)c(O)c2c1C`, the growth inhibition was -0.2%.
On the same count and under the same terms, next, `N#CC(=O)Nc1cccc(Cl)c1`: -16.4%.
Take `CC(C)CN1CC(=O)N2Cc3ccccc3CN2C(=O)C1`: the growth inhibition was -17.4%.
The same measure, in the same setting: for `CC[N+](C)(CC)CCOc1nc2c(c(=O)n(C)c(=O)n2C)n1C` the value was -6.05%.
Take `Cc1ccccc1C(=O)Oc1ccccc1Cl`: the growth inhibition is -6.2%.
Take `COc1ccc(C2NC(C(=O)O)Cc3c2[nH]c2ccccc32)cc1OC` (stereo not given): the growth inhibition was -14.8%.
Regarding `O=C(Cc1ccccc1)c1ccccc1C(=O)NCc1ccccc1`, the growth inhibition is 1.1%.
With `CCCS(=O)(=O)CCCCCCCCCCC(=O)O`, the growth inhibition is -7.8%.
In the case of `O=C(O)c1ccc(O)cn1`, the growth inhibition is 2.55%.
In the case of `CCOC(=O)COc1c(C)cccc1Cl`, the growth inhibition is -0.25%.
On to `CC1c2c(ccc3ccccc23)CCC1CC1CCCc2ccc3ccccc3c21` (stereo not given), for which the growth inhibition is 4.7%.
Take `COc1ccc(C2C(Cl)C(=O)N2NC(=O)Cc2ccccc2)cc1` (stereo not given): the growth inhibition is -7.3%.
Regarding `COC(=O)/C(C)=C/C=C/C(C)C(O)C(C)C1OC(CC(OC)OC)C(C)C(O)C1C` (stereo not given), the growth inhibition was 9.75%.
Turning to `OC(c1cc2ccccc2c2ccccc12)C1CCCCN1` (stereo not given), the growth inhibition was 43.8%.
Turning to `CN=C1NC(C)(C)C2CCC(C)(CC2)S1`, the growth inhibition was -4.3%.
For `Oc1cc2nc3ccccc3nc2c2ccc(Br)cc12`, the growth inhibition is 7.7%.
Regarding `CC1CC=CCC1C(=O)OC/C=C/COC(=O)C1CC=CCC1C` (stereo not given), the growth inhibition was 8.65%.
As for `CCN(C(=S)Nc1cccc(C(F)(F)F)c1)c1ccccc1`, the growth inhibition is 49%.
As to `c1ccc2c(c1)CCCN2c1ncnc2ccccc12`, the growth inhibition was -2.8%.
Take `CCCCCOc1nc2c(c(=O)n(C)c(=O)n2C)n1C`: the growth inhibition is 4.65%.
With `CC(=O)/C=C(\O)c1c(C)[nH]c2ccccc12`, the growth inhibition was -3.95%.
Same read-out and setting: for `CC(=O)[CH-]C(=O)c1ccccc1.CC(=O)[CH-]C(=O)c1ccccc1.CCCCCCCCCCCCCCCCCC(=O)[O-].CCCCCCCCCCCCCCCCCC(=O)[O-].[Ti+4]` the value was -6.55%; for `Nc1ccc(S(=O)(=O)O)c(N)c1`, -3.5%; for `Cc1cc(NS(=O)(=O)c2ccc(N=[N+]([O-])c3ccc(S(=O)(=O)Nc4cc(C)on4)cc3)cc2)no1`, -6%.
`COc1ccc(N2C(=O)C3CC(c4ccc(Br)cc4)c4c([nH]c5ccccc45)C3C2=O)cc1` (stereo not given): the growth inhibition was 5.55%.
Consider `O=c1ncccn1C1OC(CO)C(O)C1F` (stereo not given), for which the growth inhibition was 9.5%.
As for `CCCCCCP(=O)(CCCCCC)C1CCCCC1`, the growth inhibition is 99.3% (active).
As for `CC(NC(=O)CNC(=O)CNC(=O)CNC(=O)CN)C(=O)O` (stereo not given) (H-GGGG[ξA]-OH), the growth inhibition is -8.55%.

The nature of another assay: NCI Yeast Anticancer Drug Screen. Data for the cln2 rad14 strain (AID 165).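 Note: 0% = growth equal to vehicle treated cultures.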 Conditions: S. cerevisiae cln2 rad14 strain, at 50.0 µM, stronger effect = higher value. The method, boiled down: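 Each compound was tested on cln2 rad14 yeast. Inhibition of growth was calculated against vehicle-exposed controls.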
As to `NC(=O)N=P(c1ccccc1)(c1ccccc1)c1ccccc1`, the growth inhibition is 7.75%.
The same measure, in the same setting: for `CC(=O)c1ccc(CCCCc2ccc([N+](=O)[O-])cc2)cc1` the value was -59.5%; for `O=S1(=O)C2CCC(C2)C1Cl` (stereo not given), -18.9%.
For the compound `O=C(CNCc1ccccc1)NC(Cc1ccccc1)c1ccccc1` (stereo not given), the growth inhibition was 16.9%.
Consider `COc1cc(C2C3=C(CCC3=O)Oc3cc4c(cc32)OCO4)cc(OC)c1OC` (stereo not given), for which the growth inhibition was 2.05%.
On the same count and under the same terms, next, `Cc1cc(C)n(-c2nc(-n3nc(C)cc3C)nc(-n3nc(C)cc3C)n2)n1`: -20.6%; `CC(=O)Oc1cc(C)ccc1C`: -55.5%.
`C=CCNC(=S)Nc1ccccc1`: the growth inhibition is -5.1%.
On the same count and under the same terms, for `O=C1OCc2nc3c(c(-c4ccccc4C(F)(F)F)c21)C(=O)OC3` the value was -0.85%; for `COc1ccc(C(CC(=O)c2ccccc2)SCCN2CCOCC2)cc1` (stereo not given), -43.6%; for `C=CCN(N=O)C(=O)NCCCCC(NC(C)=O)C(=O)NCc1ccccc1` (stereo not given), -6.3%.
With `Cc1ccc(S(=O)(=O)SCC(=O)c2ccc(Br)cc2)cc1`, the growth inhibition is 16.6%.
Take `CCOC(=O)CC(=O)Cc1oc2c(C(C)=O)c(O)c(C)c(O)c2c1C`: the growth inhibition is 6.05%.
The same measure, in the same setting: next, `N#CC(=O)Nc1cccc(Cl)c1`: -19.7%.
Turning to `CC(C)CN1CC(=O)N2Cc3ccccc3CN2C(=O)C1`, the growth inhibition is -4.95%.
Still for that read-out and setting: next, `CC[N+](C)(CC)CCOc1nc2c(c(=O)n(C)c(=O)n2C)n1C`: 5.25%; `Cc1ccccc1C(=O)Oc1ccccc1Cl`: 4.25%.
Still for that read-out and setting: next, `COc1ccc(C2NC(C(=O)O)Cc3c2[nH]c2ccccc32)cc1OC` (stereo not given): -12.9%; `O=C(Cc1ccccc1)c1ccccc1C(=O)NCc1ccccc1`: -66.5%.
On the same count and under the same terms, for `CCCS(=O)(=O)CCCCCCCCCCC(=O)O` the value was -28.7%; for `O=C(O)c1ccc(O)cn1`, 6.7%; for `CCOC(=O)COc1c(C)cccc1Cl`, -28.9%.
Take `CC1c2c(ccc3ccccc23)CCC1CC1CCCc2ccc3ccccc3c21` (stereo not given): the growth inhibition is 2.2%.
In the case of `COc1ccc(C2C(Cl)C(=O)N2NC(=O)Cc2ccccc2)cc1` (stereo not given), the growth inhibition is 8.95%.
As to `COC(=O)/C(C)=C/C=C/C(C)C(O)C(C)C1OC(CC(OC)OC)C(C)C(O)C1C` (stereo not given), the growth inhibition is 2.65%.
The same measure, in the same setting: for `OC(c1cc2ccccc2c2ccccc12)C1CCCCN1` (stereo not given) the value was 13.2%; for `CN=C1NC(C)(C)C2CCC(C)(CC2)S1`, -71.3%.
Still for that read-out and setting: next, `Oc1cc2nc3ccccc3nc2c2ccc(Br)cc12`: -44.6%; `CC1CC=CCC1C(=O)OC/C=C/COC(=O)C1CC=CCC1C` (stereo not given): -9.9%.
Turning to `CCN(C(=S)Nc1cccc(C(F)(F)F)c1)c1ccccc1`, the growth inhibition was 13.9%.
For `c1ccc2c(c1)CCCN2c1ncnc2ccccc12`, the growth inhibition is -62.6%.
On to `CCCCCOc1nc2c(c(=O)n(C)c(=O)n2C)n1C`, for which the growth inhibition was -17.6%.
The same measure, in the same setting: next, `CC(=O)/C=C(\O)c1c(C)[nH]c2ccccc12`: -41.4%; `CC(=O)[CH-]C(=O)c1ccccc1.CC(=O)[CH-]C(=O)c1ccccc1.CCCCCCCCCCCCCCCCCC(=O)[O-].CCCCCCCCCCCCCCCCCC(=O)[O-].[Ti+4]`: -9.7%.
For the compound `Nc1ccc(S(=O)(=O)O)c(N)c1`, the growth inhibition was -0.3%.
With `Cc1cc(NS(=O)(=O)c2ccc(N=[N+]([O-])c3ccc(S(=O)(=O)Nc4cc(C)on4)cc3)cc2)no1`, the growth inhibition was 4.7%.
On to `COc1ccc(N2C(=O)C3CC(c4ccc(Br)cc4)c4c([nH]c5ccccc45)C3C2=O)cc1` (stereo not given), for which the growth inhibition is -51.8%.
Turning to `O=c1ncccn1C1OC(CO)C(O)C1F` (stereo not given), the growth inhibition was -7.15%.
`CCCCCCP(=O)(CCCCCC)C1CCCCC1`: the growth inhibition was 97.6% (active).
For `CC(NC(=O)CNC(=O)CNC(=O)CNC(=O)CN)C(=O)O` (stereo not given) (H-GGGG[ξA]-OH), the growth inhibition is -10.6%.
